These results are taken from PMC5540273 (PLoS ONE, 2017).

Common to all, as to conditions: concentration: 1 μM, replicates: in singlicate; n = 1
For experiment [1], the system named is TIE1.
Experiment [2] concerns T1, TIE2.
T1 construct: gene TEK

Experiment [3] deals with TLK1.
The test system of experiment [4] is TLK2.
The subject of experiment [5] is TNIK.
Experiment [6] deals with TNK1.
Experiment [7] relates to TNK2.
The test system of experiment [8] is TNNI3K.
Experiment [9] deals with T2, TRKA.
T2 construct: gene NTRK1

Experiment [10] has as its system TRKB.
The subject of experiment [11] is T3, TRKC.
T3 construct: gene NTRK3

In experiment [12] the test system is TRPM6.
Experiment [13] has as its system TSSK1B.
Experiment [14] concerns TSSK3.
Experiment [15] relates to TTK.
In experiment [16] the test system is TXK.
For experiment [17], the system named is TYK2(JH1domain-catalytic).
Experiment [18] concerns TYK2(JH2domain-pseudokinase).
The subject of experiment [19] is TYRO3.
In experiment [20] the test system is ULK1.

The structures appear in SMILES notation.
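Note: KINOMEscan kinase panel screen.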

For the compound `Cn1cc(-c2ccc3c(c2)CCN3C(=O)Cc2cccc(C(F)(F)F)c2)c2c(N)ncnc21` [GSK2606414], the “%Inh” value in experiment [1] was 46%; in experiment [2] it was 24%; in [3] it was 2%; in experiment [4], 0%; in [5], 0%; in [6], 0%. In addition, the “%Inh” value in experiment [7] amounted to 0%; in [8] it was 0%; in experiment [9], 35%; in experiment [10], 46%; in experiment [11] it was 40%; in experiment [12], 0%. In addition, the “%Inh” value in experiment [13] is recorded as 12%; in experiment [14], 0%; in experiment [15] it was 22%; in experiment [16], 0%; in [17], 15%; in [18] it was 0%. Besides, the “%Inh” value is recorded as 0% in experiment [19] and 27% in experiment [20].

`Fc1ccc(-c2ncn(CCCNCc3ccccc3)c2-c2ccncc2)cc1`: the “%Inh” value is 23% in experiment [1]; 0% in experiment [2]; 26% in experiment [3]; 0% in [4]; 12% in [5]; 0% in experiment [6]. Moreover, the “%Inh” value in experiment [7] is 13%; in experiment [8], 0%; in [9], 38%; in experiment [10] it was 3%; in experiment [11], 19%; in experiment [12], 12%. Moreover, the “%Inh” value is 20% in experiment [13]; 20% in experiment [14]; 0% in experiment [15]; 0% in experiment [16]; 44% in [17]; 0% in experiment [18]. In addition, the “%Inh” value in experiment [19] and in experiment [20] was 0% throughout.

Regarding `Fc1cccc(COc2ccc(Nc3ncnc4nn5ccccc5c34)cc2Cl)c1` [GW689066], the “%Inh” value in experiment [1], in [2], in experiment [3], in experiment [4], in experiment [5] and in experiment [6] was 0% in each case. The “%Inh” value in experiment [7] worked out at 10%; in experiment [8], 0%; in experiment [9] it was 0%; in [10] it was 22%; in experiment [11], 28%; in experiment [12], 0%. Moreover, the “%Inh” value in experiment [13] was found to be 0%; in experiment [14], 17%; in [15] it was 10%; in experiment [16] it was 3%; in [17], 29%; in experiment [18], 24%. The entries for the “%Inh” value in experiment [19] and in experiment [20] were 0% and 1%, respectively.

As to `OCCOCCn1ccc2ncnc(Nc3ccc(Oc4cccc(Cl)c4)c(Cl)c3)c21`, the “%Inh” value in experiment [1] is 0%; in experiment [2], 31%; in experiment [3] it was 0%; in [4] it was 0%; in [5], 0%; in experiment [6], 0%. The “%Inh” value in experiment [7], in [8], in experiment [9], in experiment [10], in experiment [11] and in [12] was 0% each time. For the same compound, the “%Inh” value in [13], in experiment [14], in [15], in experiment [16], in [17] and in experiment [18] was 0% throughout. Also, the “%Inh” value in experiment [19] and in [20] was 0% throughout.

With `Cn1ccc2ncnc(Nc3ccc(Oc4cccc(Cl)c4)c(Cl)c3)c21`, the “%Inh” value in experiment [1] was found to be 0%; in experiment [2] it was 26%; in experiment [3], 22%; in [4], 9%; in experiment [5] it was 17%; in [6] it was 0%. Moreover, the “%Inh” value worked out at 0% in experiment [7]; 11% in [8]; 0% in experiment [9]; 0% in experiment [10]; 11% in experiment [11]; 0% in [12]. Also, the “%Inh” value in [13] came out at 0%; in experiment [14], 2%; in experiment [15], 16%; in experiment [16], 25%; in experiment [17], 18%; in experiment [18] it was 4%. Besides, the “%Inh” value is 4% in [19] and 10% in experiment [20].

As to `CS(=O)(=O)CCNCc1nc(-c2ccc3ncnc(Nc4ccc(OCc5cccc(F)c5)c(Cl)c4)c3c2)cs1.Cl` [GW583340], the “%Inh” value in [1] was found to be 0%; in [2], 0%; in experiment [3], 22%; in experiment [4], 0%; in [5] it was 0%; in experiment [6], 0%. In addition, the “%Inh” value in experiment [7] came out at 6%; in experiment [8], 0%; in experiment [9], 0%; in [10], 0%; in experiment [11] it was 0%; in [12] it was 37%. Moreover, the “%Inh” value in [13] came to 0%; in experiment [14] it was 12%; in [15] it was 0%; in [16], 94.7%; in [17], 0%; in [18], 16%. Moreover, the “%Inh” value in [19] and in experiment [20] was 0% in each case.

For the compound `Clc1cccc(-c2nc(Nc3ccncc3)c3ccccc3n2)c1` [GW873004], the “%Inh” value in experiment [1] is on record as 0%; in [2], 48%; in [3] it was 0%; in experiment [4], 0%; in experiment [5], 0%; in [6], 59%. Also, the “%Inh” value is reported as 40% in [7]; 0% in experiment [8]; 0% in experiment [9]; 0% in experiment [10]; 0% in experiment [11]; 0% in experiment [12]. Also, the “%Inh” value in experiment [13] is given as 19%; in experiment [14], 0%; in experiment [15] it was 0%; in experiment [16], 1%; in experiment [17], 0%; in experiment [18] it was 13%. Besides, the “%Inh” value in experiment [19] came to 58%; in experiment [20] it was 0%.

For `CNc1nccc(-c2c(-c3ccc(F)cc3)ncn2CCCN2CCOCC2)n1` [SB-222516], the “%Inh” value amounted to 0% in experiment [1]; 0% in experiment [2]; 0% in experiment [3]; 0% in [4]; 0% in experiment [5]; 4% in [6]. For the same compound, the “%Inh” value in experiment [7] was determined as 0%; in experiment [8], 0%; in experiment [9], 0%; in experiment [10] it was 19%; in experiment [11], 38%; in experiment [12], 0%. Further, the “%Inh” value in [13] was found to be 12%; in [14], 12%; in experiment [15], 0%; in experiment [16], 9%; in [17] it was 18%; in [18], 16%. In addition, the entries for the “%Inh” value in experiment [19] and in experiment [20] were 17% and 13%, respectively.

Regarding `CSc1nn2c(=O)cc(N3CCOCC3)nc2n1Cc1cccc(Cl)c1Cl` [GSK2347225], the “%Inh” value is 14% in experiment [1]; 2% in experiment [2]; 4% in experiment [3]; 0% in experiment [4]; 3% in experiment [5]; 3% in [6]. The “%Inh” value in experiment [7] is 24%; in experiment [8] it was 15%; in experiment [9] it was 1%; in [10] it was 0%; in experiment [11], 0%; in experiment [12], 0%. Further, the “%Inh” value was 26% in experiment [13]; 30% in experiment [14]; 0% in experiment [15]; 0% in experiment [16]; 12% in [17]; 0% in experiment [18]. Also, the “%Inh” value in experiment [19] is given as 5%; in [20] it was 7%.

Turning to `Nc1nccc2scc(-c3ccc4c(c3)CCN4C(=O)Cc3cc(F)ccc3F)c12` [GSK2587663], the “%Inh” value in [1] is 54%; in experiment [2], 1%; in experiment [3], 4%; in experiment [4], 0%; in [5] it was 0%; in experiment [6] it was 0%. For the same compound, the “%Inh” value in [7] was determined as 23%; in [8] it was 4%; in [9], 0%; in experiment [10] it was 42%; in [11] it was 40%; in experiment [12] it was 5%. For the same compound, the “%Inh” value in [13] came out at 5%; in [14], 15%; in experiment [15], 2%; in experiment [16] it was 5%; in experiment [17] it was 18%; in [18], 11%. For the same compound, the “%Inh” value is on record as 0% in experiment [19] and 6% in experiment [20].
